Screening data (PubChem BioAssay)
CaV13 ICDI inh: Primary screen for inhibitors of IQ motif and Ca2+-dependent inactivation inhibitor domain binding in CACNA1D, Förster resonance energy transfer in living cells, …. HEK cells, CFP/YFP FRET ICDI-IQ, plate reader, 10 min; percent FRET-ratio fall versus neutral wells. AID 743397. actives 0.098% (n = 340,000). inhibition, % at 12.3 µM;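 active = mean replicate inhibition of at least 30% and at least 1% of replicates passing that level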
ERAP1 inh: inhibitors of human ERAP1 aminopeptidase; AID 652197; inhibition, % at 10.7 µM; Q9NZ08; actives 0.15% (n = 340,000); recombinant ERAP1, Leu-AMC fluorescence, 60 min;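 active = mean replicate inhibition of at least 30%, or all replicates individually reaching that 30% level; inactive = mean below 30% and not every replicate reaching it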
rRNA inh HTS: selective bacterial rRNA inhibition in E. coli; AID 720706; GFP signal change (wild-type ribosome), % (test concentration not listed); E. coli WT GFP vs humanized-ribosome RFP mutants, fluorescence, 24 h; hits give low values; DMSO median 0, no signal -100; actives 1.6% (n = 350,000);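 active = significant combined selectivity score with lowered wild-type GFP, culture density cut under 30%, mutant RFP and density less affected; inactive = any of these conditions unmet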
DENV2 CPE rescue: protects cells from dengue virus 2 cytopathic effect | actives 1.7% (n = 350,000) | DENV2-infected cells, cytopathic effect rescue, plate reader | CPE inhibition, % at 9.99 µM; in the data active = CPE inhibition above about 20%, passing the limit was not always enough; tested in BHK-21 cells
PGC1a acetyl inh: modulators of PGC1a acetylation. U2OS PGC1a acetylation, AlphaScreen anti-acetyl-lysine; with virally co-expressed GCN5 acetyltransferase. actives 0.17% (n = 350,000). inhibition, % at 15.6 µM. AID 651687;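 active = every replicate shows inhibition of at least 40%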
INS-1E GSIS act: primary screen for activators of insulin secretion dependent on glucose, INS-1E cells, GLuc reporter luminescence; INS-1E GLuc reporter insulin secretion, 2-3 h; activation, % at 16.6 µM; actives 0.61% (n = 370,000); AID 743287;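 active = lowest replicate activation of at least 40%, so every replicate reaches that level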
A number is an active result. Only some compounds are listed: those with a hit (about 3.2% of all), similar ones and a draw of the others.

For CCOc1ccccc1NC(=O)c1ccc2[nH]c(C)c(C)c2c1 the results were CaV13 ICDI inh inactive, ERAP1 inh inactive, rRNA inh HTS inactive, DENV2 CPE rescue inactive, PGC1a acetyl inh inactive and INS-1E GSIS act inactive.
For NC1=NC(=O)C(=Cc2ccccc2)S1 the results were CaV13 ICDI inh inactive, ERAP1 inh inactive, rRNA inh HTS inactive and DENV2 CPE rescue 30.0.
`CC1(C)CC(c2nc(-c3ccc([N+](=O)[O-])cc3)cs2)CCO1` (stereo not drawn) gave CaV13 ICDI inh inactive, ERAP1 inh inactive, rRNA inh HTS -42, DENV2 CPE rescue inactive, PGC1a acetyl inh inactive and INS-1E GSIS act inactive.
For COc1ccc(NC(=O)N(C)C[C@H]2Oc3ccc(NS(=O)(=O)c4cccs4)cc3CC(=O)N([C@H](C)CO)C[C@@H]2C)cc1 the results were rRNA inh HTS inactive, DENV2 CPE rescue inactive, PGC1a acetyl inh inactive and INS-1E GSIS act inactive.
Screening CNC(=S)c1cc(C(C)(C)C)c(O)c(C(C)(C)C)c1 returned CaV13 ICDI inh inactive, ERAP1 inh inactive, rRNA inh HTS -20.6, DENV2 CPE rescue inactive and INS-1E GSIS act inactive.
Screening Cc1ccc(CNC(=O)CN2C(=O)NC(C)(c3cccc(Br)c3)C2=O)cc1 (stereo not drawn) returned CaV13 ICDI inh inactive, ERAP1 inh inactive, rRNA inh HTS -29, DENV2 CPE rescue inactive, PGC1a acetyl inh inactive and INS-1E GSIS act inactive.
For O=C(CC1CC1)N[C@H]1C[C@@H]2O[C@@H](CO)CC[C@@H]2O[C@@H]1CCc1ccc(C#Cc2ccccc2)cc1 the results were ERAP1 inh inactive, DENV2 CPE rescue 21 and PGC1a acetyl inh inactive.
`C[C@H](CO)N1C[C@H](C)[C@H](CN(C)Cc2ccc3c(c2)OCO3)Oc2ncc(-c3cc4ccccc4o3)cc2C1=O` gave rRNA inh HTS inactive and INS-1E GSIS act inactive.
For CCCNC(=O)N1[C@H](CO)[C@H](c2ccccc2-c2ccc(OC)cc2)[C@@H]1C#N the results were ERAP1 inh inactive, rRNA inh HTS inactive, DENV2 CPE rescue inactive, PGC1a acetyl inh inactive and INS-1E GSIS act inactive.
Screening COCC(=O)Nc1ccc2c(c1)[C@@H]1C[C@@H](CC(=O)NC3CCCCC3)O[C@H](CO)[C@@H]1O2 returned ERAP1 inh inactive, rRNA inh HTS inactive, DENV2 CPE rescue inactive, PGC1a acetyl inh inactive and INS-1E GSIS act inactive.
`CC1CC(C)CN(C(=O)C2CC(=O)N(c3ccc4c(c3)OCCO4)C2)C1` (stereo not drawn) gave CaV13 ICDI inh inactive, ERAP1 inh inactive, rRNA inh HTS inactive, DENV2 CPE rescue inactive, PGC1a acetyl inh inactive and INS-1E GSIS act inactive.
Screening O=C(O)CCCC(=O)NCc1c(Cl)cccc1Sc1ccc(Cl)cc1 returned CaV13 ICDI inh inactive, DENV2 CPE rescue inactive and PGC1a acetyl inh inactive.
For CCOc1ccc(C(=O)N/N=C/c2cc(Cl)ccc2[N+](=O)[O-])cc1 the results were CaV13 ICDI inh inactive and INS-1E GSIS act 92.
`CCN1C(Nc2ccccc2)=NC[C@@H]1Cc1ccccc1` gave CaV13 ICDI inh inactive, ERAP1 inh inactive, rRNA inh HTS inactive, DENV2 CPE rescue inactive, PGC1a acetyl inh inactive and INS-1E GSIS act inactive.
CO[C@H]1CN(C)C(=O)c2cc(NS(=O)(=O)Cc3ccccc3)ccc2OC[C@@H](C)NC[C@@H]1C was read as rRNA inh HTS inactive, DENV2 CPE rescue inactive, PGC1a acetyl inh inactive and INS-1E GSIS act inactive.
Screening CNC(=O)C[C@@H]1CC[C@H]2[C@@H](COC[C@H](O)CN2Cc2ccc(C(F)(F)F)cc2)O1 returned ERAP1 inh inactive, rRNA inh HTS inactive, DENV2 CPE rescue inactive, PGC1a acetyl inh inactive and INS-1E GSIS act inactive.
